Glioma ERSR ind – induces the endoplasmic reticulum stress response in human glioma cells; Potency, µM, for inactives: at the highest dose activation, actives largely listed as activators; U87-MG GRP78 promoter luciferase reporter, 16 h; 0.02% of 420,000 active; also: potency is read from the fitted curve at half-maximal effect; series mostly up to about 76 µM; % of control where 0% means no effect; nearly all actives have a fitted effect of over 35% in size
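ERSR induction read as luciferase luminescence (Bright-Glo, 10 min at room temperature) in stably transfected human U87-MG glioma cells exposed to compounds for 16 h, using GRP78 as sensor.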
Vif-APOBEC3F blk – Vif-A3F binding inhibition. HeLa A3F-eYFP + Vif (tagged APOBEC3F with the HIV-1 protein that degrades it), YFP fluorescence increase. Potency, µM (highest dose often 46.1 µM), without a hit: at the highest dose activity, negative = active. 0.2% of 390,000 active; also: potency is read from the fitted curve at half-maximal effect; % of control where 0% means no effect; nearly all actives have a fitted effect of over 65% in size
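HeLa cells stably expressing Vif plus C-terminally eYFP-tagged A3F were seeded, incubated overnight at 37 deg C, dosed with compound, incubated overnight again at 37 deg C. Yellow fluorescence (Ex 488/Em 500-530) reported blocked Vif-mediated A3F-eYFP degradation.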
12-LOX inh – ALOX12 (human) lipoxygenase inhibition. 1.1% of 580,000 active. Potency, µM (top dose mostly 108 µM), without a hit: top-dose activity change, negative = inhibition, hits mostly inhibitors. purified 12hLO, xylenol orange hydroperoxide absorbance. P18054; also: potency is read from the fitted curve at half-maximal effect; % is scaled to controls: 0 for no effect and ±100 for the full control effect
Target sequence (P18054 whole entry, looked up): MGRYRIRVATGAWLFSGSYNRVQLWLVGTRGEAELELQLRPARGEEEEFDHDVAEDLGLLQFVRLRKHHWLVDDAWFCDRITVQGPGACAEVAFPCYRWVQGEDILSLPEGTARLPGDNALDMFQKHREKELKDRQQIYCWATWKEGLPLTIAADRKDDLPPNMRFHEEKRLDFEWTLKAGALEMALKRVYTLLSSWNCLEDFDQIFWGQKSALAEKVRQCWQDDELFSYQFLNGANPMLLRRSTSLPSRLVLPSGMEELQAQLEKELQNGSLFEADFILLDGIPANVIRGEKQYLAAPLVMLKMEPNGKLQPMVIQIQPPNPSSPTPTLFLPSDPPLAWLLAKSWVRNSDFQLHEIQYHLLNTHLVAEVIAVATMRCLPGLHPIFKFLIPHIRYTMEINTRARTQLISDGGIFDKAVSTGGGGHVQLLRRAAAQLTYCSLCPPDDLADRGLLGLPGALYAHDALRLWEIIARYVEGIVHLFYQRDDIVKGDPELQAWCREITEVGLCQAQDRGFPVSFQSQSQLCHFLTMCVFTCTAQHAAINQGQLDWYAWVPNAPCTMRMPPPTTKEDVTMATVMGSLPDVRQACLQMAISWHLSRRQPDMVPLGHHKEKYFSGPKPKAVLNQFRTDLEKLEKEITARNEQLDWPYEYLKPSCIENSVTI
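Hydroperoxide product was detected by ferrous iron/xylenol orange as the 573 to 405 nm absorbance ratio. Arachidonic acid at 40 uM (final) was turned over for 30 min at room temperature by 150 nM human 12hLO, pH 7.0 Hepes buffer, after 15 min compound preincubation.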
TRPML1 inh – blocks the human TRPML1 channel; Q9GZU1; TRPML1-inducible cells, Ca2+ dye fluorescence, FDSS; active compounds read low; inhibition of EC80 agonist-evoked calcium signal; activity change, negative = inhibition, % (test concentration not listed); 0.02% of 390,000 active; AID 624415; in the data active = activity change below about -50%; inconclusive = between about -30% and that limit;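 also: stimulus is agonist 54-4 at its EC80 concentration; % is scaled to controls: 0 for no effect and ±100 for the full control effect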
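Tet-induced TRPML1-DL cells loaded with Ca8 no-wash calcium dye were read kinetically on FDSS. Compound addition was followed by EC80 agonist 54-4 (4 uM final); inhibition was read over 110 s.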
Vif-A3G inh – Vif-A3G binding inhibition. HeLa A3G-eYFP + Vif (tagged APOBEC3G with the HIV-1 protein that degrades it), YFP fluorescence, overnight. AID 602310. 0.076% of 410,000 active. Potency, µM (doses to about 46.1 µM), for the others: at the highest dose activity, negative = active, usual class: inhibitors. Q9HC16; also: potency is read from the fitted curve at half-maximal effect; % is scaled to controls: 0 for no effect and ±100 for the full control effect; nearly all actives have a fitted effect of over 60% in size
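HeLa cells stably expressing Vif and C-terminally eYFP-tagged A3G, seeded overnight at 37 deg C, then exposed to compound by pintool overnight at 37 deg C. Rise in yellow fluorescence (Ex 488/Em 500-530, Acumen) marks blocked Vif-driven A3G degradation.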
TRPML1 ag – agonists of human TRPML1 channel; TRPML1-expressing cells, Ca2+ dye fluorescence, FDSS; Q9GZU1; 0.12% of 410,000 active; activation, % (no concentration beside the values); AID 624414; in the data active = activation above about 50%; inconclusive = mostly about 30% to 49%; also: 0% is about no effect
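Calcium fluorescence on an FDSS kinetic reader gave the read-out. Tet-induced TRPML1-DL cells were plated overnight, dye-loaded (Ca8 with quencher, 45-90 min, room temperature, dark), then read 110 s after compound addition, and again 110 s after 4uM final 54-4 (EC80).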
* hit, by the source's call; ? = inconclusive; · = no result shown. In the library only some 1.3% were active in any assay of this set; here they are far more common. Unless noted, calls follow the shape of the dose curve; as a rule, active = well fitted curve in the direction sought with a large enough effect; inconclusive = small, poorly fitted or top-dose-only effect, or another doubt; inactive = no such curve, though single readings can be large; an effect the other way counts as inactive or inconclusive.

SMILES	Glioma ERSR ind	Vif-APOBEC3F blk	12-LOX inh	TRPML1 inh	Vif-A3G inh	TRPML1 ag
CC1CCCCC12NC(=S)N(c1ccccc1)N2 (stereo not drawn)	-4%	1%	5µM*	0	-1%	0
N=c1n(CC(=O)c2ccc([N+](=O)[O-])cc2)c2ccccc2n1Cc1ccc(Cl)cc1	-4%	?	?	-14	-5%	1
CCc1nnc(NS(=O)(=O)c2ccc(NC(=O)c3cccc(Cl)c3)cc2)s1	0%	2%	-3%	0	-5%	1
O=C(Nc1nnc(-c2ccccc2Cl)o1)c1nc2ccccc2s1	15%	-12%	-19%	2	?	65*
O=C(CCc1c[nH]c2ccccc12)N1CCC(C(=O)N2CCCCCC2)CC1	·	·	12%	·	·	·
CCc1ccc2oc(C(=O)Nc3ccc(S(=O)(=O)Nc4cc(C)nc(C)n4)cc3)cc(=O)c2c1	·	·	18µM*	·	·	·
Nc1nccnc1C(=O)NCCNC(=O)c1ccccc1	·	·	-23%	·	·	·
O=C(Nc1cccc(C(F)(F)F)c1)c1cc(-c2ccc[nH]2)n[nH]1	·	·	16µM*	·	·	·
O=C(Nc1ccc(Cl)cc1)c1ccccc1OCC1CCCO1 (stereo not drawn)	·	·	-14%	·	·	·
Cc1ccc(NS(=O)(=O)c2cc([N+](=O)[O-])ccc2NN)c(C)c1	·	·	40µM*	·	·	·
Cc1ccc(C)n1C1C(=O)N(Cc2ccc(C(F)(F)F)cc2)c2ccc(Cl)cc21 (stereo not drawn)	·	·	10µM*	·	·	·
COc1cc(C)c(NC(=O)c2ccc3c(c2)NC(=O)CS3)cc1OC	·	·	20µM*	·	·	·
CCONC(=O)C(NC(=O)Cc1ccc2ccccc2c1)C(C)C (stereo not drawn)	·	·	6%	·	·	·
COc1cc(NC(=O)C(C)n2nc(-c3ccccc3)c3c(c2=O)CCCC3)cc(OC)c1 (stereo not drawn)	·	·	-6%	·	·	·
CNC(=S)NNC(=O)C(=O)NNC(=S)NC	·	·	-1%	·	·	·
Cc1ccc(C(=O)N2CCC3(CC2)NC(=O)N(c2cccc(F)c2)N3)cc1	·	·	2.5µM*	·	·	·
CC(=O)Nc1sc(N/N=C/c2ccc(C)cc2)nc1-c1ccc(C)cc1	5%	5%	?	-10	1%	0
CCOc1ccc(/C(O)=C2\C(=O)C(=O)N(c3nccs3)C2c2ccc(C)cc2)cc1 (stereo not drawn)	·	·	6.3µM*	·	·	·
CCCCN(C(=O)CN1CCN(c2ccccc2)CC1)c1c(N)n(CC(C)C)c(=O)[nH]c1=O	·	·	-10%	·	·	·
FC(F)(F)c1ccccc1-c1nc(NCc2cccnc2)c2ccccc2n1	-3%	·	45µM*	·	·	·
CCCCN(CCCC)C(=O)c1ccc(N)cc1	·	·	16µM*	·	·	·
Cc1c(N)cccc1C(=O)NCC(C)C	·	·	-21%	·	·	·
CCS(=O)(=O)N1CCN(S(=O)(=O)c2ccc3ccccc3c2)CC1	2%	12%	76%	-8	-8%	0
CC(=O)N1CCC(N[C@@H]2C[C@H](COc3cccc(C)n3)[C@@H](O)[C@H]2O)CC1	·	·	16µM*	·	·	·
O=C(/C=C/c1ccco1)NC(=S)Nc1cccc([N+](=O)[O-])c1	-6%	-2%	40µM*	13	?	0
SMILES	Glioma ERSR ind	Vif-APOBEC3F blk	12-LOX inh	TRPML1 inh	Vif-A3G inh	TRPML1 ag
Cc1ccc(OCCC2CCN(C(=O)CCCC(=O)n3nc(C)c4ccccc43)C2)cc1 (stereo not drawn)	·	·	8%	·	·	·
CCCC(=O)Nc1ccc2nc(N3CCN(C(=O)OCC)CC3)cc(C(=O)O)c2c1	·	·	7.9µM*	·	·	·
CCOC(=O)c1c(S(=O)(=O)N2CCN(C3CCCCC3)CC2)c(C)n(C)c1C	-4%	-20%	0%	-8	-6%	0
CCCCCCCNC(=O)CCC(=O)NCCCOC(C)C	·	·	8%	·	·	·
Cc1noc(C)c1-c1nccc(NCc2cccs2)n1	-5%	·	?	·	·	·
COc1ccccc1S(=O)(=O)N(C)C[C@H]1Oc2cc(C#CCC3CCCC3)ccc2S(=O)(=O)N([C@H](C)CO)C[C@H]1C	?	-4%	20µM*	6	2%	1
CN(C)CCN(Cc1ccc(Cl)cc1)c1ccccn1	-2%	8%	-24%	-5	1%	0
COc1cc2nc(C)n(CC(=O)NC3CCCc4c3[nH]c3ccccc43)c(=O)c2cc1OC (stereo not drawn)	·	·	45µM*	·	·	·
COc1ccc(C(=O)NNC(=S)NC(=O)/C=C/c2cccs2)cc1	-5%	-10%	?	0	-3%	0
CC(=O)Nc1nc(CC(C)C)cc(-c2ccco2)c1C#N	-6%	-5%	13µM*	11	-5%	-1
CCOC(=O)C(=NC1CCCCC1)NNc1cccc(C(F)(F)F)c1	-6%	-30%	50µM*	0	-5%	0
Cc1ccc(-c2ccc(/C=C/C(=O)c3ccccc3)o2)cc1	1%	?	3.5µM*	17	?	2
CCNc1ccc(Br)cc(C(=O)/C=C/c2ccccc2Cl)c1=O	4%	?	8.9µM*	11	10µM*	1
CCCCN(C)Cc1cc(=O)oc2cc(C)c(O)cc12	·	·	-21%	·	·	·
c1ccc(Cc2nn3c(C4COc5ccccc5O4)nnc3s2)cc1 (stereo not drawn)	5%	-4%	-5%	2	-1%	1
N#Cc1cccc(COC(=O)c2ccc(N3CCOCC3)nc2)c1	·	·	-27%	·	·	·
C#CCOCCOCCOCCNc1nc(N2CCN(C(=O)Cn3cc(CC(C)O)nn3)CC2)nc(N2CCN(C(=O)[C@H](CCCCN)n3cc(CCC(=O)O)nn3)CC2)n1 (stereo partly drawn)	-5%	-1%	16µM*	19	-1%	0
Cc1onc(-c2ccccc2)c1C(=O)NNC(=S)NC(=O)c1ccc(Br)cc1	?	2%	-9%	24	-7%	?
COCCn1c(=S)[nH]c2sc3c(c2c1=O)CCC(C)C3 (stereo not drawn)	3%	-8%	?	-13	-9%	0
O=Cc1cccc2c1OCCO2	·	·	7.1µM*	·	·	·
CNC(=S)N/N=C/c1cn(CCOc2cccc(OC)c2)c2ccccc12	1%	?	35µM*	-3	2%	-2
CC(C)CC(=O)NC1(C(F)(F)F)C(=O)Nc2c1c(=O)[nH]c(=O)n2-c1ccccc1 (stereo not drawn)	-2%	-3%	32µM*	-10	4%	0

Compound activity (PubChem BioAssay)
